This excerpt belongs to a sample that is enriched for the strongest signals.
How the values were obtained:
Assay in all cases: glycan array binding signal (z-score within array); higher = stronger binding
Settings in all cases: glycan notation: IUPAC condensed, linker removed; mutation: G182A
Fuc(a1-2)Gal(b1-4)GlcNAc = molecular target: Fuc(a1-2)Gal(b1-4)GlcNAc
In short: (§1)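 Columns mapping to the same glycan were averaged after glycan names were converted to IUPAC-condensed notation. The data come from 3228 arrays in the Consortium for Functional Glycomics database, limited to those with an available protein sequence. Binding is reported as a within-array Z-score averaged across arrays of one protein sequence and across linkers.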

[1] = molecular target: Fuc(a1-2)Gal(b1-4)GlcNAc(b1-3)Gal(b1-4)GlcNAc(b1-3)Gal(b1-4)GlcNAc
In short: as §1

[2] = molecular target: Fuc(a1-2)Gal(b1-4)GlcNAc(b1-3)GalNAc
In short: as §1

[3] = molecular target: Fuc(a1-2)[Gal(a1-3)]Gal(b1-4)GlcNAc
In short: as §1

[4] = molecular target: Fuc(a1-2)[Gal(a1-3)]Gal(b1-4)GlcNAc(b1-2)Man(a1-3)[Fuc(a1-2)[Gal(a1-3)]Gal(b1-4)GlcNAc(b1-2)Man(a1-6)]Man(b1-4)GlcNAc(b1-4)GlcNAc
In short: as §1

[5] = molecular target: Fuc(a1-2)[GalNAc(a1-3)]Gal(b1-4)GlcNAc(b1-2)Man(a1-3)[Fuc(a1-2)[GalNAc(a1-3)]Gal(b1-4)GlcNAc(b1-2)Man(a1-6)]Man(b1-4)GlcNAc(b1-4)GlcNAc
In short: as §1

[6] = molecular target: Fuc(a1-2)[GalNAc(a1-3)]Gal(b1-4)GlcNAc(b1-3)Gal(b1-4)GlcNAc(b1-3)Gal(b1-4)GlcNAc
In short: as §1

[7] = molecular target: Fuc(a1-3)[Gal(b1-4)]GlcNAc(b1-2)Man(a1-3)[Fuc(a1-3)[Gal(b1-4)]GlcNAc(b1-2)Man(a1-6)]Man(b1-4)GlcNAc(b1-4)GlcNAc
In short: as §1

[8] = molecular target: Fuc(a1-3)[Gal(b1-4)]GlcNAc(b1-3)Gal(b1-3)[Fuc(a1-4)]GlcNAc
In short: as §1

Gal(a1-3)GalNAc = molecular target: Gal(a1-3)GalNAc
In short: as §1

Gal(a1-4)Gal(b1-4)Glc = molecular target: Gal(a1-4)Gal(b1-4)Glc
In short: as §1

[9] = molecular target: Gal(b1-3)GalNAc(b1-4)Gal(b1-4)Glc
In short: as §1

[10] = molecular target: Gal(b1-4)GlcNAc(b1-2)Man(a1-6)[Man(a1-3)]Man(b1-4)GlcNAc(b1-4)GlcNAc
In short: as §1

[11] = molecular target: Gal(b1-4)GlcNAc(b1-3)Gal(b1-4)GlcNAc(b1-3)Gal(b1-4)GlcNAc
In short: as §1

[12] = molecular target: Gal(b1-4)GlcNAc(b1-6)Gal(b1-4)GlcNAc
In short: as §1

[13] = molecular target: Gal3S(b1-3)[Fuc(a1-4)]GlcNAc
In short: as §1

GalNAc(a1-3)Gal = molecular target: GalNAc(a1-3)Gal
In short: as §1

[14] = molecular target: GalNAc(b1-3)Gal(a1-6)Gal(b1-4)Glc
In short: as §1

[15] = molecular target: GlcNAc(a1-4)Gal(b1-4)GlcNAc(b1-3)Gal(b1-4)GlcNAc(b1-3)Gal(b1-4)GlcNAc
In short: as §1

[16] = molecular target: GlcNAc(b1-3)Gal(b1-4)GlcNAc(b1-3)Gal(b1-4)GlcNAc
In short: as §1

GlcNAc3Prop(b1-4)GlcNAc = molecular target: GlcNAc3Prop(b1-4)GlcNAc
In short: as §1

Man(a1-2)Man(a1-3)Man = molecular target: Man(a1-2)Man(a1-3)Man
In short: as §1

[17] = molecular target: Man(a1-2)Man(a1-3)[Man(a1-2)Man(a1-6)]Man
In short: as §1

[18] = molecular target: Neu5Ac(a2-3)Gal(b1-3)[Fuc(a1-4)]GlcNAc(b1-3)Gal(b1-3)[Fuc(a1-4)]GlcNAc
In short: as §1

[19] = molecular target: Neu5Ac(a2-3)Gal(b1-4)GlcNAc(b1-2)Man(a1-3)[Neu5Ac(a2-6)Gal(b1-4)GlcNAc(b1-2)Man(a1-6)]Man(b1-4)GlcNAc(b1-4)GlcNAc
In short: as §1

Neu5Ac(a2-3)GalNAc = molecular target: Neu5Ac(a2-3)GalNAc
In short: as §1

Neu5Ac(a2-6)Gal(b1-4)Glc = molecular target: Neu5Ac(a2-6)Gal(b1-4)Glc
In short: as §1

[20] = molecular target: Neu5Ac(a2-6)Gal(b1-4)GlcNAc
In short: as §1

[21] = molecular target: Neu5Ac(a2-6)Gal(b1-4)GlcNAc(b1-3)GalNAc
In short: as §1

[22] = molecular target: Neu5Ac(a2-6)GlcNAc(b1-4)GlcNAc(b1-4)GlcNAc
In short: as §1

[23] = molecular target: Neu5Ac(a2-8)Neu5Ac(a2-8)Neu5Ac(a2-3)[GalNAc(b1-4)]Gal(b1-4)Glc
In short: as §1

[24] = molecular target: Neu5Ac9Ac(a2-6)Gal(b1-4)GlcNAc
In short: as §1

Neu5Gc(a2-3)Gal(b1-4)Glc = molecular target: Neu5Gc(a2-3)Gal(b1-4)Glc
In short: as §1

B1: Gal 3 (Homo sapiens), P17931 (protein)
chain: MADNFSLHDALSGSGNPNPQGWPGAWGNQPAGAGGYPGASYPGAYPGQAPPGAYPGQAPPGAYHGAPGAYPGAPAPGVYPGPPSGPGAYPSSGQPSAPGAYPATGPYGAPAGPLIVPYNLPLPGGVVPRMLITILGTVKPNANILDFQRGNDVAFHFNPRFNENNRRVIVCNTKLDNNWAREERQSVFPFESGKPFKIQVLVEPDHFKVAVNDAHLLQYNHRVKKLNEISKLGISGDIDLTSASYTMI
Fuc(a1-2)Gal(b1-4)GlcNAc
  glycan array binding signal (z-score): -0.188
[1]
  glycan array binding signal (z-score): 5.12
[2]
  glycan array binding signal (z-score): -0.187
[3]
  glycan array binding signal (z-score): 1.68
[4]
  glycan array binding signal (z-score): 9.17
[5]
  glycan array binding signal (z-score): 5.25
[6]
  glycan array binding signal (z-score): 6.29
[7]
  glycan array binding signal (z-score): -0.191
[8]
  glycan array binding signal (z-score): -0.188
Gal(a1-3)GalNAc
  glycan array binding signal (z-score): -0.185
Gal(a1-4)Gal(b1-4)Glc
  glycan array binding signal (z-score): -0.192
[9]
  glycan array binding signal (z-score): -0.189
[10]
  glycan array binding signal (z-score): -0.197
[11]
  glycan array binding signal (z-score): 7.13
[12]
  glycan array binding signal (z-score): -0.196
[13]
  glycan array binding signal (z-score): -0.186
GalNAc(a1-3)Gal
  glycan array binding signal (z-score): -0.192
[14]
  glycan array binding signal (z-score): -0.19
[15]
  glycan array binding signal (z-score): 9.32
[16]
  glycan array binding signal (z-score): 4.53
GlcNAc3Prop(b1-4)GlcNAc
  glycan array binding signal (z-score): -0.182
Man(a1-2)Man(a1-3)Man
  glycan array binding signal (z-score): -0.189
[17]
  glycan array binding signal (z-score): -0.189
[18]
  glycan array binding signal (z-score): -0.187
[19]
  glycan array binding signal (z-score): -0.168
Neu5Ac(a2-3)GalNAc
  glycan array binding signal (z-score): -0.192
Neu5Ac(a2-6)Gal(b1-4)Glc
  glycan array binding signal (z-score): -0.183
[20]
  glycan array binding signal (z-score): -0.177
[21]
  glycan array binding signal (z-score): -0.143
[22]
  glycan array binding signal (z-score): -0.191
[23]
  glycan array binding signal (z-score): -0.167
[24]
  glycan array binding signal (z-score): -0.189
Neu5Gc(a2-3)Gal(b1-4)Glc
  glycan array binding signal (z-score): -0.195

Reference: the supplement of paper PMC8728848
